CtBP-E1A blk – inhibitors of CtBP/E1A interaction; AlphaScreen GST-E1A/His-CtBP binding, 1536-well; active compounds read low; activity change, % (no concentration beside the values); 0.49% of 340,000 active; AID 651724; in the data active = activity change below about -65%; inconclusive = mostly about -30% to -63%; also: % is scaled to controls: 0 for no effect and ±100 for the full control effect
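Steps: dispense buffer (Tris pH 8.0, NaCl 300 mM, TCEP 1 mM, BSA, Tween 20); add 5X protein mix (GST-E1A, His-CtBP, 125 nM each); pin 23 nL compound; 2 h at 37 °C, dark; add 5X beads (50 ug/mL); 1 h; read.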
HP1b binding inh – blocks HP1-beta chromodomain binding to methylated histone tails. P83916. AlphaScreen HP1-beta / biotin-H3K9me3 peptide binding. Potency, µM (top dose mostly 114 µM), for inactives: at the top dose activity change, negative = inhibition, most hits filed as inhibitors. 0.56% of 390,000 active. AID 540317; also: potency is read from the fitted curve at half-maximal effect; nearly all actives have a fitted effect of over 70% in size
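Compound inhibition of the preformed complex between 50 nM HP1-beta and 50 nM biotinylated H3K9me3 peptide was read by AlphaScreen. Buffer was PBS pH 7.4 with 0.01% Tween-20. Incubations ran 30 min at room temperature, with 10 ug/mL donor/acceptor beads.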
Six1-Eya2 inh – Six1/Eya2 interaction inhibition; Q15475+O00167; AlphaScreen GST-Six1/His-Eya2 binding, biochemical; active compounds read low; activity change, % (concentration not given with the values); 0.56% of 360,000 active; in the data active = activity change below about -65%; inconclusive = mostly about -30% to -63%; also: % is scaled to controls: 0 for no effect and ±100 for the full control effect
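Homogeneous AlphaScreen proximity assay pairing GST-Six1 with His-tagged Eya2 (added as 5X mix: 250 nM and 500 nM) in 50 mM Tris pH 8.0, 300 mM NaCl, 1 mM TCEP. Glutathione donor and nickel acceptor beads; 1 h, 37 °C, dark.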
BAZ2B block – BAZ2B (human) inhibition | Potency, µM (titrated, usually from 114 µM), inactives show top-dose activity change, negative = inhibition, usual class: inhibitors | AID 504333 | 4.4% of 360,000 active | AlphaScreen BAZ2B-H3K14Ac peptide displacement | Q9UIF8; also: potency is read from the fitted curve at half-maximal effect; % is scaled to controls: 0 for no effect and ±100 for the full control effect; nearly all actives have a fitted effect of over 60% in size
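Compounds, titrated to a top concentration of 110 uM, were incubated 30 min at room temperature with preformed BAZ2B/acetyl-K14 H3 peptide complex (50 nM each). Proximity signal was measured by AlphaScreen after 20 min with beads.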
G9a block – inhibitors of human histone lysine methyltransferase G9a. Q96KQ7. G9a H3K9 monomethylation, AlphaScreen, 2 h. Potency, µM (titrated, usually from 102 µM), for the others: top-dose activity, negative = inhibition, hits mostly inhibitors. 8.8% of 350,000 active. AID 504332; also: potency is read from the fitted curve at half-maximal effect; % is scaled to controls: 0 for no effect and ±100 for the full control effect; nearly all actives have a fitted effect of over 75% in size
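Signal arises when biotinylated H3K9 peptide, once monomethylated, bridges streptavidin donor and antibody-captured acceptor beads. Enzyme at 20 nM was preincubated 15 min with test compounds; peptide 500 nM and SAM 20 uM then reacted for 2 h.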
JMJD2A Tudor inh – blocks the human JMJD2A Tudor domain; 4.4% of 390,000 active; AlphaScreen JMJD2A-Tudor / H3K4me3 peptide binding; O75164; Potency, µM (series often up to 114 µM), without a hit: at the highest dose activity change, negative = inhibition, most hits filed as inhibitors; AID 504339; also: potency is read from the fitted curve at half-maximal effect; % is scaled to controls: 0 for no effect and ±100 for the full control effect; nearly all actives have a fitted effect of over 50% in size
* marks the source's active call; other numbers are inactive results; u = inconclusive; x = no result given; [ ] = dose if it differs, or a comment. In the library only some 10% were active in any assay of this set; here they are far more common. Unless noted, calls follow the shape of the dose curve; as a rule, active = well fitted inhibition curve with a large enough effect; inconclusive = small, poorly fitted or top-dose-only effect; inactive = no such curve, though single readings can be large or run the other way.

SMILES	CtBP-E1A blk	HP1b binding inh	Six1-Eya2 inh	BAZ2B block	G9a block	JMJD2A Tudor inh
COc1cc2c(cc1OC)CN(Cc1cc(=O)n3cc(C)ccc3n1)CC2	-0.3	36.1%	5.4	-1.4%	35.5µM*	-15.7%
Cc1ccc(CSc2ncc(Cl)c(C(=O)Oc3ccc(F)cc3)n2)cc1	x	63.8%	x	60.6%	79.7%[59 µM]	13.2%
COc1ccccc1NC(=O)c1cc(S(=O)(=O)N(C)C2CCCCC2)ccc1F	x	33.7%	x	12.1%	7.9%[59 µM]	-8.9%
COc1ccccc1-c1nnc(SC(C(=O)c2c[nH]c3ccccc23)c2ccccc2)n1C (stereo not drawn)	x	36.7%	-16.4	-5.8%	79.4µM*	u
CN(C)CCCN(C(=O)c1ccc(S(=O)(=O)N(C)Cc2ccccc2)cc1)c1nc2cc3c(cc2s1)OCO3	-28.6	-15.3%	u	u	50.1µM*	50.1µM*
CCC1CCCCN1C(=S)NC(=O)c1ccc([N+](=O)[O-])cc1 (stereo not drawn)	3.9	-13.0%	1.0	70.8µM*	u	u
CCOC(=O)c1ccc(N2C(=O)c3n[nH]c(-c4ccco4)c3C2c2cccc(F)c2)cc1 (stereo not drawn)	x	-12.8%	x	x	u	u
CCN(CC)CCN1C(=O)C(=O)/C(=C(/O)c2c(C)[nH]c(C(=O)OC)c2C)C1c1ccc(OC)cc1 (stereo not drawn)	-4.1	16.2%	0.7	-8.5%	79.4µM*	-23.0%
O=C(NC(=S)Nc1ccccc1N1CCOCC1)c1sc2ccccc2c1Cl	-10.5	-7.2%	-3.6	-6.6%	u	-28.9%
NC(=S)NC1CCS(=O)(=O)C1 (stereo not drawn)	-15.2	38.7%	6.9	8.8%	-2.7%	10.0%
CCOC(=O)CSc1nnc(NC(=O)c2cc([N+](=O)[O-])cc([N+](=O)[O-])c2)s1	-24.1	31.2%	4.2	-10.0%	25.1µM*	u
COc1ccc(/C=N/N=C2/CC(C)(C)Cc3n[nH]c(=O)cc32)cc1	3.2	40.9%	1.5	-30.2%	35.5µM*	-4.2%
CCOCCCn1c(SCC(=O)Nc2ccc(C(C)C)cc2)nc2c(sc3ccccc32)c1=O	x	22.9%	x	-1.8%	7.0%[59 µM]	-16.3%
O=C(CSc1n[nH]c(-c2ccccc2)n1)Nc1ccc(N2CCOCC2)cc1	u	-13.6%	-7.2	u	u	-16.5%
O=Cc1ccc(OC(=O)/C=C/c2ccccc2)cc1	-94.4*	16.9%	u	6.3%	4.1%	0.0%
Cc1cc(C)nc(-n2nc(C)c3c2NC(=O)CC3c2cc(F)ccc2F)n1 (stereo not drawn)	x	42.5%	x	-9.6%	-14.5%[59 µM]	-11.6%
CC(=O)N1CC[n+]2c(-c3ccc(Cl)cc3)csc21	-2.4	16.0%	6.1	-33.0%	14.1µM*	39.8µM*
COc1ccc(CNC(=O)c2ccc3c(c2)N(Cc2ccccc2F)C(=O)c2ccccc2S3=O)cc1 (stereo not drawn)	x	7.0%	x	-7.0%	u	-23.6%
COc1ccc(N2CCN(Cc3nc4c(c(=O)[nH]c(=O)n4C)n3Cc3ccccc3F)CC2)cc1	x	39.4%	x	-24.1%	-11.4%[59 µM]	-7.9%
Cc1ccc(NC(=S)NCC2CCCO2)cc1 (stereo not drawn)	-1.0	32.7%	2.4	-8.0%	-4.6%	-18.0%
N#Cc1ccc(-c2cccs2)nc1SCc1c(F)cccc1Cl	x	94.2%	x	5.6%	48.2%[59 µM]	60.8%
COc1ccc(CNS(=O)(=O)c2ccc(-c3cc(C(F)(F)F)on3)s2)cc1OC	x	28.2%	x	-9.1%	-9.6%[59 µM]	-1.3%
O=C(O)c1ccc2c(=O)n(-c3ccc(F)c(Cl)c3)c(=S)[nH]c2c1	5.3	7.0%	6.0	-1.7%	u	-7.2%
CCCCN(C)S(=O)(=O)c1ccc(C(=O)N(CCN(C)C)c2nc3ccc(C)cc3s2)cc1	x	2.8%	-4.2	u	39.8µM*	u
COC(=O)c1c(C)[nH]c(C=Nc2ccc(OC)cc2)c1C	0.1	2.9%	-3.4	-28.6%	-43.9%	-32.4%
CCOC(=O)C1CCCCN1Cc1ccc(-c2ccccc2)cc1 (stereo not drawn)	14.7	-9.2%	9.8	9.0%	u	20µM*
CCOc1ccccc1NC(=O)Nc1ccc2nc(N3CCN(C)CC3)cc(C)c2c1	x	10.5%	x	-16.4%[57.1 µM]	u	u

High-throughput results (PubChem BioAssay)
